Out of some 360,000 compounds screened, about 620 (0.17%) were called active. The sample as a whole holds a higher share of actives than the screen did. Values without a mark were called inactive.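 The calls were made as follows: active = inhibition above a per-campaign cutoff, the mean of all compounds plus 3 SD (cut at about 60% in these data); inactive = the rest.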
Target: Nuclear receptor coactivator 3 (Homo sapiens) (UniProt Q9Y6Q9)
Assay: SRC3 coactivator transcriptional activity inhibitors, primary screen, cell-based, luminescence (AID 588352);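 also: 0% = DMSO-treated cells and 100% = gossypol-treated cells at 36 µM; higher means less SRC3-driven luciferase light from the GAL4 reporter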
Conditions: HEK293 GAL4-SRC3 luciferase reporter, at 3.6 µM, stronger effect = higher value

Nuclear receptor coactivator 3 (Homo sapiens), sequence (Q9Y6Q9 whole entry, looked up, the tested form may be a part): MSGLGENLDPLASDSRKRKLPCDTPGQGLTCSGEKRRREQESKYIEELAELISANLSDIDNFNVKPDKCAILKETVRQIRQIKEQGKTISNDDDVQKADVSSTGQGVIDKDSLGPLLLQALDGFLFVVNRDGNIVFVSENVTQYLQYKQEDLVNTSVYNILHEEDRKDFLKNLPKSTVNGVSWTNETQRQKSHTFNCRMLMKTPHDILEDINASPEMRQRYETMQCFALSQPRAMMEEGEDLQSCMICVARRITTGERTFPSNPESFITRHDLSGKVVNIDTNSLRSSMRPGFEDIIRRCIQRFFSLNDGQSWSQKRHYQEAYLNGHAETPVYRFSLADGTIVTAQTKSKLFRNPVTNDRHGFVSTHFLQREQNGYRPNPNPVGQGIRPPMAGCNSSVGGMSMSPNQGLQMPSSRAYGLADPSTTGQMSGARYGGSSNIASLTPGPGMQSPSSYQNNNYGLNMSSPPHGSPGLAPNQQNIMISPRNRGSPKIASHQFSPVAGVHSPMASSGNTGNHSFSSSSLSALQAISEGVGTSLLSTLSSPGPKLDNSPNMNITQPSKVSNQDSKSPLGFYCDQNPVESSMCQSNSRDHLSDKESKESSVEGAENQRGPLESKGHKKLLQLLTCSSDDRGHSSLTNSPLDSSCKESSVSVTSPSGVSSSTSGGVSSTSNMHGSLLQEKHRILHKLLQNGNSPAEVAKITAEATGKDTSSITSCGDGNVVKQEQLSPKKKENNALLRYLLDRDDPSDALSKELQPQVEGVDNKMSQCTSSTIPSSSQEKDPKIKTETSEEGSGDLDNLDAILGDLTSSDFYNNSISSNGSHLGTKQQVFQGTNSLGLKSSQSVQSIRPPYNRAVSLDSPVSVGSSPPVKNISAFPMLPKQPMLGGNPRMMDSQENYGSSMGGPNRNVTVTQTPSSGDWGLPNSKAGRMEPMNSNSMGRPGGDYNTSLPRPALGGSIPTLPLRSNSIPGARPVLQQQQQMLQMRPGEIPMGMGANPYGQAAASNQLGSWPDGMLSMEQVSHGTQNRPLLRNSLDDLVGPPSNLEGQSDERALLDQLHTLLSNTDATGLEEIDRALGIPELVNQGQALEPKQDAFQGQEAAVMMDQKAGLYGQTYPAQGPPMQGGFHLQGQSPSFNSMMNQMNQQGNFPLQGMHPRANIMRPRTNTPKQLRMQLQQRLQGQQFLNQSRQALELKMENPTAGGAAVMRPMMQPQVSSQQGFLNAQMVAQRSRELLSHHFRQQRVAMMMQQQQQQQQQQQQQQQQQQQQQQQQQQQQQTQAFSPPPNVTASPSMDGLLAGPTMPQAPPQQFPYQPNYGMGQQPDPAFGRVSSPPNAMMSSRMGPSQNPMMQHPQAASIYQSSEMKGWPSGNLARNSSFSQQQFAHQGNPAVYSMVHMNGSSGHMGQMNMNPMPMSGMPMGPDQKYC

Row | Structure (SMILES) | inhibition
1 | c1ccc2sc(N3CCNCC3)nc2c1 | -3.09%
2 | COc1cccc(OC)c1C(=O)NC(=S)N1C[C@H]2C[C@H](C1)c1cccc(=O)n1C2 | 19.2%
3 | COP(=O)(OC)C(NC(=O)c1ccc(C)cc1)C(Cl)(Cl)Cl (stereo not given) | -4%
4 | NC(=O)Cn1cc(C(=O)c2ccccc2F)c2ccccc21 | 10.3%
5 | CNC(=S)N/N=C1\C2CN3CCN(C2)CC1(c1ccccc1)C3 | 8.65%
6 | Cc1ccc(P(=S)(c2ccc(C)o2)N2CCOCC2)o1 | 6.64%
7 | CC(=O)OC1C2(CC3N4C(=O)C5(CO)SSC4(CC31O)C(=O)N5C)OC(C)C(C)(C)C2=O (stereo not given) | 67.7% (active)
8 | CC12CCC(O)CC1CCC1C2CCC2(C)C(C(=O)CC(O)C(F)(F)F)CCC12 (stereo not given) | 15.9%
9 | C=CC12CN(C)[C@@H]3C4CO[C@H](C[C@H]41)[C@]1(C(=O)Nc4ccccc41)[C@@H]32 (stereo not given in full) | 4.33%
10 | COC1C(O)C(C)OC(OC2CCC3(C=O)C(CCC4C3CCC3(C)C(C5=CC(=O)OC5)CCC43O)C2)C1O (stereo not given) | 90.5% (active)
11 | CCOc1ccc(-c2cc(C)[n+](CCN(CC)CC)c(-c3ccc(OCC)cc3)c2)cc1 | 78% (active)
12 | COC(=O)[C@@H]1C(OC(=O)c2ccccc2)CC2CCC1N2C (stereo not given in full) | 14.1%
13 | Cc1cccc(OP(=O)(Oc2cccc(C)c2)OC(c2ccccc2)C(F)(F)F)c1 (stereo not given) | -1.86%
14 | CCCCCCCCCCCCn1ccc(=N)cc1 | 76.9% (active)
15 | CN(C)CCN(CC1CCCN(Cc2ccccc2F)C1)C(=O)Cc1ccc(F)c(F)c1 (stereo not given) | 3.08%
16 | CCC(C)(O)C(=O)OC1C(=O)OC2CC3C(C)=CC(=O)C(O)C3(C)C3C4(O)OCC23C1C(C)C4O (stereo not given) | 93.7% (active)
17 | Cn1c(O)c(C=Nc2ccc3c(c2)CCC3)c(=O)n(C)c1=O | -9.05%
18 | COC(=O)C1=C(c2ccc(-c3ccccc3)c(F)c2)C[C@@H]2CC[C@H]1N2C(=O)NCc1ccc(F)cc1 | 9.01%
19 | CCOC(=O)C1CN(C)CCC1=O (stereo not given) | 21.1%
20 | CC(c1ccccc1)(c1ccccc1)c1ccncc1 | 16.2%
21 | CN(C)P(=S)(Nc1ccccc1)C(Cl)(Cl)Cl (stereo not given) | 6.36%
22 | COc1ccc2[nH]c3c(c2c1)CCN[C@H]3C | 7.99%
23 | C[C@]12CC[C@H](O)C[C@H]1CC[C@@H]1C2CC[C@]2(C)[C@@H](C3=CC(=O)OC3)[C@@H](O)C[C@]12O (stereo not given in full) | 63.5% (active)
24 | Cn1c(C(=O)N2CCC(C(=O)N3CCC4(CC3)OCCO4)CC2)cc2sccc21 | 6.98%
25 | CC1CCCN1CCC(C(N)=O)(c1ccccc1)c1ccccc1 (stereo not given) | -21.2%
26 | Fc1cccc(F)c1CN1CCN(Cc2c(F)cccc2F)CC1 | 28.2%
27 | OC(Cn1c2ccccc2c2ccccc21)C[n+]1ccccc1 (stereo not given) | -8.77%
28 | COc1ccccc1CN1CCN(C(=O)Cc2ccccc2)CC1 | 2.02%
29 | O=C(Cn1c(=O)n(CC2CS2)c2ccccc21)N1CCCCC1 (stereo not given) | -25.5%
30 | C[N+]1(C)CCOC(O)(c2ccc(-c3ccc(C4(O)C[N+](C)(C)CCO4)cc3)cc2)C1 (stereo not given) | 20.3%

Source: PubChem BioAssay AID588352 (The Scripps Research Institute Molecular Screening Center, 2011)
